Reference: PubChem BioAssay (Tox21)
Values joined by “and” are separate entries in the source; they are usually repeats but may differ in a detail not shown here. Identical values can stand only once. Inconclusive results are not listed. Unmarked numbers belong to inactive results. Active and inactive are the calls of the source. Calls come from the whole dose curve; as a rule, active = well fitted activation curve with a large enough effect in the repeat runs; inconclusive = weak or mixed curves; inactive = flat fitted curve, though single readings scatter.

Assay: Caspase-3/7 induction in HepG2 cells by small molecules, qHTS assay (AID 1346978); note: nearly all actives have a fitted effect of over 15% in size
Conditions: HepG2 caspase-3/7 activation, Caspase-Glo luminescence, 17 h; series mostly up to 92.4 µM; caspase activation: at the top concentration
Excerpt: National Center for Advancing Translational Sciences [NCATS] NIH Chemical Genomics Center [NCGC] U.S. Environmental Protection Agency [EPA] National Institutes of Environmental Health Sciences [NIEHS] National Toxicology Program [NTP] Assay overview: Apoptosis is a process of programmed cell death and plays a central role in the development of multicellular organisms. It is a highly regulated process and induces cell death by activating caspases, which are the members of cysteine aspartic acid-specific protease (caspase) family. Caspases involved in apoptosis are classified by their mechanism of action as initiator caspases (caspase-2, -8, -9 and -10) and executioner caspases (caspase-3, -6, and -7). Inhibition of apoptosis results in number of cancers, autoimmune diseases, inflammatory diseases and viral infection. To identify small molecule compounds that induce apoptosis, a homogeneous, luminescent Caspase-Glo 3/7 assay was used. Wild type HepG2 cells were used to screen Tox21 libraries for identifying caspase-3/7 activity inducers.
Assay Protocol Summary: HepG2 cells were dispensed at 2,000 per well in 5uL of culture medium into white solid bottom 1536-well plates (Corning Life Sciences, Corning, NY) using a Multidrop Combi (Thermo Scientific, Waltham, MA) dispenser. The assay plates were incubated at 37 C and 5% CO2 for 5hr, and then 23nL of compounds dissolved in DMSO and positive control were transferred using a Pintool station (Wako, San Diego, CA). The assay plates were incubated at 37C and 5% CO2 for 17hr. For caspase-3/7 activity read, 4uL of Caspase-Glo 3/7 reagent (Promega Corporation, Madison, WI) was added to each well of the assay plates using Flying Reagent Dispenser (FRD, Aurora Discovery, San Diego, CA) and incubated the assay plates at room temperature for 30min. The luminescence signal was quantified using a ViewLux plate reader (Perkin Elmer, Shelton, CT).
% is set by controls: 0 for no effect and ±100 for the full control effect; potency is the fitted concentration of half-maximal effect.

Structure (SMILES)	caspase activation	Potency
CC(C)C(=O)Cl	0.776%	–
ClCCN1CCOCC1	0.0131%	–
NC(=O)CCl	-0.854%	–
CC(=O)c1cc(C(C)(C)C)cc2c1CCC2(C)C	11%	–
O=C1c2ccccc2C(=O)C1C(=O)C(c1ccccc1)c1ccc(Cl)cc1 (stereo not given)	-5.03%	–
CCCCN(CCCC)C(=S)[S-].CCCCN(CCCC)C(=S)[S-].[Zn+2]	-17.9%	–
N#Cc1ccccc1N	-0.716%	–
C=CCC1=C(C)C(OC(=O)C2C(C=C(C)C)C2(C)C)CC1=O (stereo not given)	3.18%	–
Cc1cc(N=Nc2ccccc2C)ccc1N	–	1.37 µM (active) and 969 nM (active)
Cc1cccc(OP(=O)(Oc2cccc(C)c2)Oc2cccc(C)c2)c1	1.66%	–
O=c1c(C2CC(c3ccc(-c4ccc(Br)cc4)cc3)Cc3ccccc32)c(O)sc2ccccc12 (stereo not given)	-7.67% [at 42.5 µM]	–
Clc1ccc(-c2ccc(Cl)c(Cl)c2Cl)c(Cl)c1Cl	0.483%	–
CCCCCCCCCCCCCCCC[N+](C)(C)C	–	inactive
C[C@@H]1O[C@@H](O[C@H]2C[C@@H](O)[C@]3(CO)[C@H]4[C@H](O)C[C@]5(C)[C@@H](C6=CC(=O)OC6)CC[C@]5(O)[C@@H]4CC[C@]3(O)C2)[C@H](O)[C@H](O)[C@H]1O	–	inactive
CC(C)(C)C(O)C(Oc1ccc(-c2ccccc2)cc1)n1cncn1 (stereo not given)	4.78%	–
CCS(=O)(=O)c1cccnc1S(=O)(=O)NC(=O)Nc1nc(OC)cc(OC)n1	0.27%	–
CSCCCN=C=S	-1.56%	–
CN(C)C1CSSSC1	-1.53%	–
N#CC(Cl)Cl	0.732%	–
CCCCOP(=O)(CCCC)OCCCC	2.11%	–

Structure (SMILES)	caspase activation	Potency
CC(C)(C)OO	-0.93%	–
N#CNC#N	-1.1%	–
CCCCCCCCCCBr	0.657%	–
CC(=O)O[C@H]1CC[C@@]2(C)C(=CC[C@@H]3[C@@H]2CC[C@]2(C)C(=O)CC[C@@H]32)C1	0.589%	–
CCN	-0.0763%	–
Clc1ccc(-c2ccccc2)cc1	0.214%	–
Fc1ccc(Oc2ccnc3cc(Cl)cc(Cl)c23)cc1	-1.75%	–
ClC(Cl)=C(Cl)Cl	0.197%	–
CCC[CH2][Sn]([CH2]CCC)([CH2]CCC)[O]C(=O)c1ccccc1	–	3.06 µM (active)
O=C1NCN(c2ccccc2)C12CCN(CC1COc3ccccc3O1)CC2 (stereo not given)	0.0196% [at 42.5 µM]	–
OC(Cc1ccccc1Cl)(Cn1cncn1)C1(Cl)CC1 (stereo not given)	-4.14%	–
C[C@]12CC[C@H]3[C@@H](CCC4=CC(=O)CC[C@@]43C)[C@@H]1CC[C@@H]2O	6.43%	–
N#Cc1ccc(O)cc1	0.213%	–
CCSC(C)CC1CC(=O)C(/C(CC)=N/OC/C=C/Cl)=C(O)C1 (stereo not given)	0.285% [at 42.5 µM]	–
COC(=O)N(C(=O)N1CO[C@@]2(C(=O)OC)Cc3cc(Cl)ccc3C2=N1)c1ccc(OC(F)(F)F)cc1	0.948%	–
CC(C)Oc1cccc(NC(=O)c2ccccc2C(F)(F)F)c1	-0.88%	–
CC1(C)CN=C(NN=C(/C=C/c2ccc(C(F)(F)F)cc2)/C=C/c2ccc(C(F)(F)F)cc2)NC1	–	12.2 µM (active)
CC(Cl)CN(C)C (stereo not given)	-1.93%	–
[CH3][Hg][Cl]	-9.89%	–
BrCC(Br)c1ccccc1 (stereo not given)	-1.17%	–
